Reference: PubChem BioAssay (NCI)
This is part of a sample that, as a whole, favours compounds with a hit. Of some 83,000 tested, about 20% had one in any assay.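 Assay: single dose, 48 h. Readout: percent growth (0 = no net growth; negative = cell death). Active: <10.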 Values without a mark were called inactive. The source made the active and inactive calls.

Test system: SF-295 CNS
Test: NCI-60 one-dose screen, 48 h (100 = growth as untreated, 0 = no growth, -100 = all killed)
Conditions: 10 µM unless noted

| SMILES | growth |
| --- | --- |
| CCOC(=O)c1c(Nc2ccccc2)nn2c(N)c(C#N)c(-c3ccccc3)nc12 | 81.3% |
| COC(=O)c1ccc(NC(=S)N2CCc3ccc([N+](=O)[O-])cc3C2)cc1O | 102% |
| CCCC(=O)NC(c1cccc(N(C)C)c1)c1cc(C)c2cccnc2c1O (stereo not drawn) | 42.3% |
| COc1cc(/C=C/C(=O)c2cc(OC)c(OC)c(OC)c2)ccc1Oc1nc(NCCO)nc(N2CCOCC2)n1 | 12.6% |
| CS(=O)(=O)c1ccc(-n2cc(/C=C/C(=O)c3ccc(NC(=O)CO[N+](=O)[O-])cc3)c(-c3ccc(Cl)cc3)n2)cc1 | 91.2% |
| Cc1cc2nc3c4cc(Cl)ccc4n(CC(=O)NCCN(C)C)c3nc2cc1C | 93.5% |
| Cc1cc2nc3c4cc(Cl)ccc4n(CC(=S)NCCN(C)C)c3nc2cc1C | -50.4% (active) |
| NS(=O)(=O)c1ccc(Nc2nc(SCC(=O)c3ccc(Cl)cc3)nc3ccccc23)cc1 | 95.1% |
| Clc1ccc2oc3c(NCCCN4CCOCC4)c4ccccc4nc3c2c1 | 17.4% |
| Cc1ccc(/C=C/c2nn3c(-c4ccco4)nnc3s2)cc1C | 97% |
| N=C1CC(=O)NN1C(=O)CSc1nc2sc3c(c2c(=O)n1-c1ccc(Cl)cc1)CCCC3 | 97.6% |
| O=C(NNc1nc2cc(F)ccc2n2c(CN3CC4(COC4)C3)ccc12)c1cnccn1 | 14.3% |
| COc1cc2nc(-c3ccc(C)cc3)cc(OCCCNCC3CCCO3)c2cc1OC (stereo not drawn) | 59.9% |
| CS(=O)(=O)c1ccc(-c2nc3ccccn3c2C=Nc2ccc(Cl)cc2)cc1 | 87.9% |
| C#Cc1nc(C2=C(C)C(=O)/C(=N/OC(C)=O)C2)cs1 | 56.1% |
| CSCCC(C(=O)O)N1C(=O)/C(=C/c2ccc(O)c(O)c2)SC1=S (stereo not drawn) | 96.5% |
| CC(=NNc1ncnc2ccccc12)c1ccc(S(C)(=O)=O)cc1 | 97.1% |
| Nc1c(C(=O)c2ccc(Br)cc2)oc2nc(-c3cnccn3)cc(-c3cccs3)c12 | 99.6% |
| COc1cc(-c2nc3ccc(-c4nnc(SCC(=O)Nc5ccc(C(C)=O)cc5)o4)cc3[nH]2)cc(OC)c1OC | 101% |
| N#Cc1nc(-c2ccccc2)oc1S(N)(=O)=O | 101% |

| SMILES | growth |
| --- | --- |
| O=C(CN1C(=O)/C(=C/c2ccccc2)SC1=S)N1CCOCC1 | 103% |
| Nc1ncc(-c2ccc3ncnc(N4CCc5cc(F)c(Cl)cc54)c3c2)cc1CO | -11.5% (active) |
| Cc1ccc(C(=O)Nc2cccc(C(F)(F)F)c2)cc1Nc1nc(-c2cnccn2)nc2c1cnn2C | 79% |
| Clc1ccc2c(NCCCn3ccnc3)c3oc4ccc(Cl)cc4c3nc2c1 | 86.4% |
| CN(C)CCCNc1c2ccc(Cl)cc2nc2c1oc1ccc(Cl)cc12 | -66.9% (active) |
| O=C(N/N=C/c1ccc[nH]1)c1[nH]c2ccc(Br)cc2c1-c1ccccc1 | 7.67% (active) |
| C#Cc1nc(C2=C(C)/C(=N/OCc3ccccc3)CC2)cs1 | -84% (active) |
| N#Cc1ccc(C(=O)CSc2nc(Nc3ccc(S(N)(=O)=O)cc3)c3ccccc3n2)cc1 | 102% |
| C=CCn1c(SCC(=O)c2ccccc2)nnc1-c1c[nH]c2ccccc12 | 96.2% |
| Cc1cc(=O)oc2cc(OCCCOc3ccc(/C=C/C(=O)Nc4ccc(Cl)cc4)cc3)ccc12 | 77.7% |
| O=C(c1ccc(Cl)cc1)C1[C@H](c2ccc(Cl)cc2)[C@@H](c2ccccc2)NC12C(=O)Nc1ccc(Br)cc12 (stereo partly drawn) | 35.4% |
| C[C@@H](Nc1c(C#N)cnc2ccc(-c3cnc(N)nc3)cc12)c1ccccc1 | 2.02% (active) |
| CCN1C(=S)N(CC)C2C1NN=C1SC(c3ccccc3)=CC(=O)N12 (stereo not drawn) | 106% |
| CC(C)(O)c1cncc(-c2ccc3ncnc(N4CCc5cc(F)c(Cl)cc54)c3c2)c1 | 7.56% (active) |
| CC(C)(C)Nc1nc2c(OCCc3ccccc3)cccn2c1-c1ccccc1Cl | -56.8% (active) |
| COc1ccc(/C=N/NC(=O)c2[nH]c3ccc(Br)cc3c2-c2ccccc2)s1 | 15.6% |
| OC1CCN(CCCOc2c3ccccc3nc3c2oc2ccc(Cl)cc23)CC1 | 8.74% (active) |
| Cc1sc2c(c1C)c(=O)nc1c(-c3nc(-c4ccc(F)cc4)no3)n[nH]n12 | 98.4% |
| CC(C)(C)Nc1nc2c(OCCc3ccccc3)cccn2c1-c1cccc(F)c1 | -38.2% (active) |

Test system: SF-539 CNS
Test: as above
Conditions: 10 µM unless noted

| SMILES | growth |
| --- | --- |
| CCOC(=O)c1c(Nc2ccccc2)nn2c(N)c(C#N)c(-c3ccccc3)nc12 | 82.2% |
| COC(=O)c1ccc(NC(=S)N2CCc3ccc([N+](=O)[O-])cc3C2)cc1O | 103% |
| CCCC(=O)NC(c1cccc(N(C)C)c1)c1cc(C)c2cccnc2c1O (stereo not drawn) | 53.9% |
| COc1cc(/C=C/C(=O)c2cc(OC)c(OC)c(OC)c2)ccc1Oc1nc(NCCO)nc(N2CCOCC2)n1 | -5.48% (active) |
| CS(=O)(=O)c1ccc(-n2cc(/C=C/C(=O)c3ccc(NC(=O)CO[N+](=O)[O-])cc3)c(-c3ccc(Cl)cc3)n2)cc1 | 92.7% |
| Cc1cc2nc3c4cc(Cl)ccc4n(CC(=O)NCCN(C)C)c3nc2cc1C | 21.8% |
| Cc1cc2nc3c4cc(Cl)ccc4n(CC(=S)NCCN(C)C)c3nc2cc1C | -94.3% (active) |
| NS(=O)(=O)c1ccc(Nc2nc(SCC(=O)c3ccc(Cl)cc3)nc3ccccc23)cc1 | 88.3% |
| Clc1ccc2oc3c(NCCCN4CCOCC4)c4ccccc4nc3c2c1 | 19.9% |
| Cc1ccc(/C=C/c2nn3c(-c4ccco4)nnc3s2)cc1C | 99% |
| N=C1CC(=O)NN1C(=O)CSc1nc2sc3c(c2c(=O)n1-c1ccc(Cl)cc1)CCCC3 | 97.3% |
| O=C(NNc1nc2cc(F)ccc2n2c(CN3CC4(COC4)C3)ccc12)c1cnccn1 | 3.55% (active) |
| COc1cc2nc(-c3ccc(C)cc3)cc(OCCCNCC3CCCO3)c2cc1OC (stereo not drawn) | 73.7% |
| CS(=O)(=O)c1ccc(-c2nc3ccccn3c2C=Nc2ccc(Cl)cc2)cc1 | 84.1% |
| C#Cc1nc(C2=C(C)C(=O)/C(=N/OC(C)=O)C2)cs1 | 58.4% |
| CSCCC(C(=O)O)N1C(=O)/C(=C/c2ccc(O)c(O)c2)SC1=S (stereo not drawn) | 95.7% |
| CC(=NNc1ncnc2ccccc12)c1ccc(S(C)(=O)=O)cc1 | 97.6% |
| Nc1c(C(=O)c2ccc(Br)cc2)oc2nc(-c3cnccn3)cc(-c3cccs3)c12 | 98.8% |
| COc1cc(-c2nc3ccc(-c4nnc(SCC(=O)Nc5ccc(C(C)=O)cc5)o4)cc3[nH]2)cc(OC)c1OC | 97.6% |
| N#Cc1nc(-c2ccccc2)oc1S(N)(=O)=O | 36.8% |

| SMILES | growth |
| --- | --- |
| O=C(CN1C(=O)/C(=C/c2ccccc2)SC1=S)N1CCOCC1 | 95.8% |
| Nc1ncc(-c2ccc3ncnc(N4CCc5cc(F)c(Cl)cc54)c3c2)cc1CO | -17.8% (active) |
| Cc1ccc(C(=O)Nc2cccc(C(F)(F)F)c2)cc1Nc1nc(-c2cnccn2)nc2c1cnn2C | 60.6% |
| Clc1ccc2c(NCCCn3ccnc3)c3oc4ccc(Cl)cc4c3nc2c1 | 84% |
| CN(C)CCCNc1c2ccc(Cl)cc2nc2c1oc1ccc(Cl)cc12 | -85.8% (active) |
| O=C(N/N=C/c1ccc[nH]1)c1[nH]c2ccc(Br)cc2c1-c1ccccc1 | 14.2% |
| C#Cc1nc(C2=C(C)/C(=N/OCc3ccccc3)CC2)cs1 | -86.5% (active) |
| N#Cc1ccc(C(=O)CSc2nc(Nc3ccc(S(N)(=O)=O)cc3)c3ccccc3n2)cc1 | 102% |
| C=CCn1c(SCC(=O)c2ccccc2)nnc1-c1c[nH]c2ccccc12 | 97.3% |
| Cc1cc(=O)oc2cc(OCCCOc3ccc(/C=C/C(=O)Nc4ccc(Cl)cc4)cc3)ccc12 | 75.6% |
| O=C(c1ccc(Cl)cc1)C1[C@H](c2ccc(Cl)cc2)[C@@H](c2ccccc2)NC12C(=O)Nc1ccc(Br)cc12 (stereo partly drawn) | 59.5% |
| C[C@@H](Nc1c(C#N)cnc2ccc(-c3cnc(N)nc3)cc12)c1ccccc1 | 3.05% (active) |
| CCN1C(=S)N(CC)C2C1NN=C1SC(c3ccccc3)=CC(=O)N12 (stereo not drawn) | 98% |
| CC(C)(O)c1cncc(-c2ccc3ncnc(N4CCc5cc(F)c(Cl)cc54)c3c2)c1 | 4.86% (active) |
| CC(C)(C)Nc1nc2c(OCCc3ccccc3)cccn2c1-c1ccccc1Cl | -74.7% (active) |
| COc1ccc(/C=N/NC(=O)c2[nH]c3ccc(Br)cc3c2-c2ccccc2)s1 | 1.16% (active) |
| OC1CCN(CCCOc2c3ccccc3nc3c2oc2ccc(Cl)cc23)CC1 | 14.6% |
| Cc1sc2c(c1C)c(=O)nc1c(-c3nc(-c4ccc(F)cc4)no3)n[nH]n12 | 93.7% |
| CC(C)(C)Nc1nc2c(OCCc3ccccc3)cccn2c1-c1cccc(F)c1 | -62.6% (active) |
